In PubChem BioAssay (NCI):
About 79,000 compounds went through this panel and 15% of them were active in at least one assay; those are over-represented in the sample as a whole. Activity calls are given as the source filed them. Rule as the data show it: active = growth inhibition above about 70%; inactive = the rest.

Experiments:
[1] = NCI Yeast Anticancer Drug Screen. Data for the rad52 strain (AID 147);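 also: 0% = growth of vehicle-treated control cultures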; details: S. cerevisiae rad52 mutant growth inhibition, active compounds read high
Summary of the method: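 Read-out: growth inhibition versus vehicle-treated controls. Cells were a DNA repair-deficient yeast strain treated with compounds.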

[2] = NCI Yeast Anticancer Drug Screen. Data for the wt1 strain (AID 149);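 also: 0% = growth of vehicle-treated wt1 cultures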; details: S. cerevisiae wt1 strain (SPY 50644) growth inhibition, active compounds read high
Summary of the method: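 Vehicle-normalised growth inhibition; strain wt1; compound exposure.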

[3] = NCI Yeast Anticancer Drug Screen. Data for the rad50EPP+ strain (AID 151);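 also: 0% = growth of vehicle-treated control cultures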; details: S. cerevisiae rad50 mutant strain, active compounds read high
Summary of the method: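 Growth inhibition read against vehicle controls in rad50EPP+ yeast, a strain altered in DNA damage repair, after compound exposure.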

[4] = NCI Yeast Anticancer Drug Screen. Data for the mgt1 strain (AID 153); details: S. cerevisiae mgt1 mutant growth inhibition, active compounds read high
Summary of the method: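 mgt1 yeast grown with test compound; read-out is growth inhibition versus vehicle-treated cultures.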

[5] = NCI Yeast Anticancer Drug Screen. Data for the rad50 strain (AID 155);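 also: 0% = growth of vehicle-only cultures of the same strain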; details: S. cerevisiae rad50 strain growth inhibition, active compounds read high
Summary of the method: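 A DNA repair-deficient yeast mutant serves as the test organism; compound-induced growth inhibition is calculated against vehicle-treated cells.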

[6] = NCI Yeast Anticancer Drug Screen. Data for the mec2-1 strain (AID 157); details: S. cerevisiae mec2-1 strain, active compounds read high
Summary of the method: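 Yeast mec2-1 mutant treated with compound. Readout: growth inhibition vs vehicle controls.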

[7] = NCI Yeast Anticancer Drug Screen. Data for the rad14 strain (AID 159);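 also: 0% = growth of vehicle-treated control cultures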; details: S. cerevisiae rad14 strain growth inhibition, active compounds read high
Summary of the method: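 Vehicle-treated cultures served as the baseline for growth inhibition of a DNA repair-mutant yeast strain exposed to each compound.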

[8] = NCI Yeast Anticancer Drug Screen. Data for the sgs1 mgt1 strain (AID 161);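 also: 0% = growth of cultures given vehicle only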; details: S. cerevisiae sgs1 mgt1 strain, active compounds read high
Summary of the method: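 Mutant yeast exposed to compound; growth scored against vehicle-only wells.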

[9] = NCI Yeast Anticancer Drug Screen. Data for the CLN2oe strain (AID 163);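 also: 0% = growth of vehicle-only control cultures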; details: S. cerevisiae CLN2oe strain, active compounds read high
Summary of the method: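 Read-out: yeast growth inhibition, expressed relative to vehicle-only controls. The strain bears an engineered cell-cycle alteration.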

[10] = NCI Yeast Anticancer Drug Screen. Data for the cln2 rad14 strain (AID 165);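 also: 0% = growth equal to vehicle treated cultures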; details: S. cerevisiae cln2 rad14 strain, active compounds read high
Summary of the method: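 cln2 rad14 yeast strain; compound exposure; growth inhibition read vs vehicle controls.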

[11] = NCI Yeast Anticancer Drug Screen. Data for the bub3 strain (AID 167); details: S. cerevisiae bub3 mutant strain, active compounds read high
Summary of the method: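 Inhibition values come from growth of compound-treated mutant yeast normalised to vehicle-treated controls.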

[12] = NCI Yeast Anticancer Drug Screen. Data for the wt2 strain (AID 169);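 also: 0% = growth of vehicle-treated yeast cultures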; details: S. cerevisiae wt2 strain growth inhibition, active compounds read high
Summary of the method: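 Read-out: growth inhibition versus vehicle-treated control cultures after compound exposure of the yeast strain.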

[13] = NCI Yeast Anticancer Drug Screen. Data for the mlh1 strain (AID 171);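 also: 0% = growth of vehicle-treated control cultures of the same strain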; details: S. cerevisiae mlh1 strain growth inhibition, active compounds read high
Summary of the method: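 Read-out: growth inhibition versus vehicle controls. Strain: engineered yeast with a defined DNA repair or cell cycle defect, compound-treated.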

[14] = NCI Yeast Anticancer Drug Screen. Data for the sgs1 strain (AID 173);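 also: 0% = growth of vehicle-only control cultures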; details: S. cerevisiae sgs1 mutant, active compounds read high
Summary of the method: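 Read-out: yeast growth inhibition relative to vehicle controls, following compound exposure of a strain with a defined DNA repair/cell cycle alteration.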

[15] = NCI Yeast Anticancer Drug Screen. Data for the rad18 strain (AID 177); details: S. cerevisiae rad18 mutant growth inhibition, active compounds read high
Summary of the method: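 Readout: growth inhibition vs vehicle controls. Cells: genetically altered yeast strain, DNA repair defect.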

[16] = at 5.0 µM (retest, dose inferred, filed as 0.5)
[17] = at 50.0 µM (retest, dose inferred, filed as 5.0)

Measured: growth inhibition

CN(C)CCCCN1c2ccccc2Sc2ccc(N=[N+]=[N-])cc21
active: [1]; at 100.0 µM 99% | [2]; at 100.0 µM 99% | [3]; at 100.0 µM 80% | [4]; at 100.0 µM 99% | [5]; [16] 91% | [5]; [17] 99% | [5]; at 50.0 µM 84.2% | [5]; at 100.0 µM 98% | [6]; [17] 99% | [6]; at 50.0 µM 79.2% | [6]; at 100.0 µM 99% | [7]; at 100.0 µM 99% | [8]; [17] 99% | [8]; at 50.0 µM 90.5% | [9]; at 100.0 µM 98% | [10]; [17] 99% | [10]; at 50.0 µM 89.5% | [11]; [17] 98% | [11]; at 50.0 µM 72% | [11]; at 100.0 µM 98% | [12]; at 100.0 µM 99% | [13]; at 100.0 µM 99% | [14]; at 100.0 µM 99% | [15]; at 100.0 µM 99%
inactive: [1]; at 1.2 µM 29% | [1]; at 3.7 µM 37% | [1]; at 11.0 µM 45% | [1]; at 33.0 µM 49% | [2]; at 1.2 µM 23% | [2]; at 3.7 µM 36% | [2]; at 11.0 µM 36% | [2]; at 33.0 µM 47% | [3]; at 1.2 µM 24% | [3]; at 3.7 µM 20% | [3]; at 11.0 µM 23% | [3]; at 33.0 µM 23% | [4]; at 1.2 µM 19% | [4]; at 3.7 µM 20% | [4]; at 11.0 µM 31% | [4]; at 33.0 µM 51% | [5]; at 1.2 µM 6% | [5]; at 3.7 µM 20% | [5]; at 11.0 µM 15% | [5]; at 33.0 µM 47% | [6]; at 1.2 µM 33% | [6]; at 3.7 µM 31% | [6]; [16] 33% | [6]; at 11.0 µM 36% | [6]; at 33.0 µM 42% | [7]; at 1.2 µM 0% | [7]; at 3.7 µM 8% | [7]; at 11.0 µM 19% | [7]; at 33.0 µM 55% | [8]; [16] -16% | [9]; at 1.2 µM 19% | [9]; at 3.7 µM 18% | [9]; at 11.0 µM 24% | [9]; at 33.0 µM 39% | [10]; [16] 8% | [11]; at 1.2 µM -8% | [11]; at 3.7 µM -10% | [11]; [16] 4% | [11]; at 11.0 µM -14% | [11]; at 33.0 µM 14% | [12]; at 1.2 µM -8% | [12]; at 3.7 µM -15% | [12]; at 11.0 µM -14% | [12]; at 33.0 µM 46% | [13]; at 1.2 µM 32% | [13]; at 3.7 µM 31% | [13]; at 11.0 µM 35% | [13]; at 33.0 µM 57% | [14]; at 1.2 µM 10% | [14]; at 3.7 µM 42% | [14]; at 11.0 µM 43% | [14]; at 33.0 µM 67% | [15]; at 1.2 µM 10% | [15]; at 3.7 µM 14% | [15]; at 11.0 µM 24% | [15]; at 33.0 µM 57%

NC1CCCCC1N.Nc1c(N=Nc2ccc(-c3ccc(N=Nc4cc(S(=O)(=O)[O-])c5ccccc5c4N)cc3)cc2)cc(S(=O)(=O)[O-])c2ccccc12.[OH3+].[OH3+].[Pt+4]
active: [1]; at 33.0 µM 80% | [2]; at 100.0 µM 92% | [3]; at 11.0 µM 91% | [3]; at 33.0 µM 88% | [4]; at 11.0 µM 90% | [4]; at 33.0 µM 94% | [4]; at 100.0 µM 84% | [5]; at 33.0 µM 89% | [5]; [17] 83% | [5]; at 50.0 µM 86.7% | [5]; at 100.0 µM 70% | [6]; [16] 88% | [6]; at 33.0 µM 92% | [6]; [17] 84% | [6]; at 50.0 µM 80.9% | [6]; at 100.0 µM 77% | [7]; at 11.0 µM 85% | [7]; at 33.0 µM 94% | [7]; at 100.0 µM 81% | [8]; [17] 89% | [8]; at 50.0 µM 84.9% | [9]; at 33.0 µM 89% | [10]; [17] 78% | [11]; [16] 91% | [11]; at 33.0 µM 90% | [11]; [17] 83% | [11]; at 50.0 µM 82.5% | [12]; at 11.0 µM 86% | [12]; at 33.0 µM 90% | [12]; at 100.0 µM 70% | [13]; at 11.0 µM 81% | [13]; at 33.0 µM 90% | [14]; at 11.0 µM 95% | [14]; at 33.0 µM 93% | [14]; at 100.0 µM 80% | [15]; at 33.0 µM 88% | [15]; at 100.0 µM 71%
inactive: [1]; at 1.2 µM 0% | [1]; at 3.7 µM 4% | [1]; at 11.0 µM 47% | [1]; at 100.0 µM 65% | [2]; at 1.2 µM 1% | [2]; at 3.7 µM -43% | [2]; at 11.0 µM 26% | [2]; at 33.0 µM 35% | [3]; at 1.2 µM -7% | [3]; at 3.7 µM 13% | [3]; at 100.0 µM 60% | [4]; at 1.2 µM 1% | [4]; at 3.7 µM 12% | [5]; at 1.2 µM 2% | [5]; at 3.7 µM 1% | [5]; [16] 1% | [5]; at 11.0 µM 28% | [6]; at 1.2 µM 0% | [6]; at 3.7 µM 9% | [6]; at 11.0 µM 66% | [7]; at 1.2 µM 2% | [7]; at 3.7 µM 13% | [8]; [16] 38% | [9]; at 1.2 µM 1% | [9]; at 3.7 µM -1% | [9]; at 11.0 µM 22% | [9]; at 100.0 µM 63% | [10]; [16] 66% | [10]; at 50.0 µM 69.8% | [11]; at 1.2 µM -1% | [11]; at 3.7 µM -1% | [11]; at 11.0 µM 54% | [11]; at 100.0 µM 68% | [12]; at 1.2 µM -1% | [12]; at 3.7 µM 10% | [13]; at 1.2 µM -1% | [13]; at 3.7 µM 7% | [13]; at 100.0 µM 65% | [14]; at 1.2 µM 4% | [14]; at 3.7 µM 22% | [15]; at 1.2 µM 1% | [15]; at 3.7 µM -2% | [15]; at 11.0 µM 25%

O=C1C(Br)=C(c2ccccc2)O/C1=C/C(=O)c1ccc(Br)cc1
active: [1]; at 100.0 µM 75% | [3]; at 33.0 µM 84% | [3]; at 100.0 µM 86% | [4]; at 100.0 µM 88%
inactive: [1]; at 1.2 µM 2% | [1]; at 3.7 µM 6% | [1]; at 11.0 µM 12% | [1]; at 33.0 µM 26% | [2]; at 1.2 µM 3% | [2]; at 3.7 µM 5% | [2]; at 11.0 µM 10% | [2]; at 33.0 µM 16% | [2]; at 100.0 µM 44% | [3]; at 1.2 µM 9% | [3]; at 3.7 µM 22% | [3]; at 11.0 µM 59% | [4]; at 1.2 µM 2% | [4]; at 3.7 µM 5% | [4]; at 11.0 µM 10% | [4]; at 33.0 µM 36% | [5]; at 1.2 µM 4% | [5]; at 3.7 µM 5% | [5]; [16] -21% | [5]; at 11.0 µM 11% | [5]; at 33.0 µM 18% | [5]; [17] 34% | [5]; at 50.0 µM 24.2% | [5]; at 100.0 µM 49% | [6]; at 1.2 µM -1% | [6]; at 3.7 µM 5%
